# Test results published in PubChem BioAssay (NCI).
# About 83,000 compounds went through this panel and 20% of them were active in at least one assay; those are over-represented in the sample as a whole.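 Plates (96-well) were seeded with cells, treated with compound at one concentration, and incubated for 48 hours before percent growth was determined.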 Unmarked numbers belong to inactive results. Calls of active or inactive are those of the source. How the source made its calls: active means growth percent below 10; inactive means the rest.
# Columns and labels:
# Test in all cases: NCI-60 one-dose screen, 48 h (100 = growth as untreated, 0 = no growth, -100 = all killed)
# ACHN renal = conditions: 10 µM unless noted
# A498 renal = tested on: A498 renal
# CCRF-CEM leukemia = tested on: CCRF-CEM leukemia
# MOLT-4 leukemia = tested on: MOLT-4 leukemia
# HCT-15 colon = tested on: HCT-15 colon
# HT29 colon = tested on: HT29 colon
# SNB-75 CNS = tested on: SNB-75 CNS
# SNB-19 CNS = tested on: SNB-19 CNS
# U251 CNS = tested on: U251 CNS
# PC-3 prostate = tested on: PC-3 prostate
# SK-MEL-5 melanoma = tested on: SK-MEL-5 melanoma
# UACC-62 melanoma = tested on: UACC-62 melanoma
# LOX IMVI melanoma = tested on: LOX IMVI melanoma
# SK-MEL-28 melanoma = tested on: SK-MEL-28 melanoma
# SK-MEL-2 melanoma = tested on: SK-MEL-2 melanoma
# EKVX NSCLC = tested on: EKVX NSCLC
# SN12C renal = tested on: SN12C renal
# UO-31 renal = tested on: UO-31 renal
# TK-10 renal = conditions: 10 µM unless noted
# CAKI-1 renal = conditions: 10 µM unless noted
smiles,measurement,setting,value
COc1ccc(C(=O)/C=C/c2ccc(OCc3ccc(Cl)cc3)cc2)cc1OC,growth,ACHN renal,103%
same,growth,A498 renal; 10 µM,85.5%
same,growth,A498 renal; 100 µM,-33.3% (active)
same,growth,CCRF-CEM leukemia; 10 µM unless noted,73.4% [100 µM]
same,growth,MOLT-4 leukemia; 10 µM,90.4%
same,growth,MOLT-4 leukemia; 100 µM,62.8%
CC(=O)/C=C/c1ccc(OCc2ccc(Cl)cc2)cc1,growth,HCT-15 colon; 10 µM,96.7%
same,growth,HCT-15 colon; 100 µM,42%
same,growth,HT29 colon; 10 µM,94.3%
same,growth,HT29 colon; 100 µM,36.2%
same,growth,SNB-75 CNS; 10 µM,91%
same,growth,SNB-75 CNS; 100 µM,35.6%
same,growth,SNB-19 CNS; 10 µM,105%
same,growth,SNB-19 CNS; 100 µM,51.7%
same,growth,U251 CNS; 10 µM,88.3%
same,growth,U251 CNS; 100 µM,33.9%
same,growth,PC-3 prostate; 10 µM,90%
same,growth,PC-3 prostate; 100 µM,36.1%
same,growth,SK-MEL-5 melanoma; 10 µM,97.7%
same,growth,SK-MEL-5 melanoma; 100 µM,-37% (active)
same,growth,UACC-62 melanoma; 10 µM,95.5%
same,growth,UACC-62 melanoma; 100 µM,24.6%
same,growth,LOX IMVI melanoma; 10 µM,86.7%
same,growth,LOX IMVI melanoma; 100 µM,32.2%
same,growth,SK-MEL-28 melanoma; 10 µM,112%
same,growth,SK-MEL-28 melanoma; 100 µM,26.1%
same,growth,SK-MEL-2 melanoma; 10 µM,101%
same,growth,SK-MEL-2 melanoma; 100 µM,4.19% (active)
same,growth,EKVX NSCLC; 10 µM,116%
same,growth,EKVX NSCLC; 100 µM,28.8%
same,growth,SN12C renal; 10 µM,102%
same,growth,SN12C renal; 100 µM,48.6%
same,growth,UO-31 renal; 10 µM,91.4%
same,growth,UO-31 renal; 100 µM,21%
same,growth,ACHN renal,109%
same,growth,A498 renal; 10 µM,82.6%
same,growth,A498 renal; 100 µM,12.1%
same,growth,CCRF-CEM leukemia; 10 µM,86.8%
same,growth,CCRF-CEM leukemia; 100 µM,41.2%
same,growth,MOLT-4 leukemia; 10 µM,92.8%
same,growth,MOLT-4 leukemia; 100 µM,16.7%
Cc1ccc(/C=C/c2c(C(=O)/C=C/c3ccccc3)c(C)nc3ccccc23)cc1,growth,HCT-15 colon; 10 µM unless noted,-24.6% (active)
same,growth,HT29 colon; 10 µM unless noted,0.173% (active)
same,growth,SNB-75 CNS; 10 µM unless noted,29%
same,growth,SNB-19 CNS; 10 µM unless noted,15.7%
same,growth,U251 CNS; 10 µM unless noted,-5.93% (active)
same,growth,PC-3 prostate; 10 µM unless noted,31.3%
same,growth,SK-MEL-5 melanoma; 10 µM unless noted,32.3%
same,growth,UACC-62 melanoma; 10 µM unless noted,29.2%
same,growth,LOX IMVI melanoma; 10 µM unless noted,-79.4% (active)
same,growth,SK-MEL-28 melanoma; 10 µM unless noted,24.3%
same,growth,SK-MEL-2 melanoma; 10 µM unless noted,2.34% (active)
same,growth,EKVX NSCLC; 10 µM unless noted,46.5%
same,growth,SN12C renal; 10 µM unless noted,36.9%
same,growth,UO-31 renal; 10 µM unless noted,18.4%
same,growth,TK-10 renal,29.3%
same,growth,ACHN renal,8.19% (active)
same,growth,CAKI-1 renal,22.3%
same,growth,A498 renal; 10 µM unless noted,59.3%
same,growth,CCRF-CEM leukemia; 10 µM unless noted,5.43% (active)
same,growth,MOLT-4 leukemia; 10 µM unless noted,6.13% (active)
